# Records with an inconclusive call do not appear. Values without a mark were called inactive. Active and inactive are the calls of the source. The call rests on the fitted dose curve; in most records, active means well fitted inhibition curve with a large enough effect; inconclusive means small, poorly fitted or top-dose-only effect, or effect the other way; inactive means flat fitted curve, though single readings scatter.
# Target: Ubiquitin carboxyl-terminal hydrolase 2 (Homo sapiens) (UniProt O75604)
# Sequence (O75604 whole entry, looked up): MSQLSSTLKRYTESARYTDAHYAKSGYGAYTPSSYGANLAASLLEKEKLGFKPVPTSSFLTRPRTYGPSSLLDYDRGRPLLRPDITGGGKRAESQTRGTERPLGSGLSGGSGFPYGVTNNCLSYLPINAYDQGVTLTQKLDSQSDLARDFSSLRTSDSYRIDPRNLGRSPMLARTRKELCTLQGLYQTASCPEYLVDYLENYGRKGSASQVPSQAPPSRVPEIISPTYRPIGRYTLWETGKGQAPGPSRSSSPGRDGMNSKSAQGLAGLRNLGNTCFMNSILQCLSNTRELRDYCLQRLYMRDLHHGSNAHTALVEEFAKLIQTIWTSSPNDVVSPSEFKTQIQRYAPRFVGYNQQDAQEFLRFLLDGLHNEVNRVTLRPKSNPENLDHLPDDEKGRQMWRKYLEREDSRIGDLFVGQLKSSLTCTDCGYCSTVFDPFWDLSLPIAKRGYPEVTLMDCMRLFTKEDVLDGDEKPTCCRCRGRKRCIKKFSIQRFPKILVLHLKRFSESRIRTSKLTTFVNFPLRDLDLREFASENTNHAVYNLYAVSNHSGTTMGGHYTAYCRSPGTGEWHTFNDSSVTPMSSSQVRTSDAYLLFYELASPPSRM
# Experiment: Confirmation Assay for Inhibitors of Ubiquitin-specific Protease USP2a Using CHOP2 as the Reporter; further: nearly all actives have a fitted effect of over 55% in size;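 on activity change, negative = inhibition: plate controls were DMSO wells for no effect and full inhibition by NEM control for full effect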
# Details: USP2 core, Ub-CHOP2 coupled reporter fluorescence; series mostly up to 38.3 µM; activity change, negative = inhibition: at the top concentration
# In short: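 Ub-CHOP2 cleavage coupled to reporter activation was read by fluorescence after 60 min at RT, with 25 nM final Ub-CHOP2 and substrate. Enzyme (10 nM final USP2 core) first sat 30 min with compound; data were normalized to NEM and fitted to concentration-response curves.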
# Potency means the concentration at half of the fitted maximal effect.
Structure (SMILES),"activity change, negative = inhibition [%]",Potency
Cc1ccccc1NC(=O)CSc1nnc(-c2ccco2)c(-c2ccco2)n1,-11.5,
O=C(Nc1cccc(S(=O)(=O)N2CCCC2)c1)c1cncc(Br)c1,-0.951,
COc1ccccc1NC(=O)N1CCN(c2ccccn2)CC1,-0.22,
COC(=O)c1[nH]c2ccc(C)cc2c1NC(=O)CN1CCCc2ccccc21,-19.6,
COc1ccc(NC(=O)CN(Cc2ccccc2)S(C)(=O)=O)cc1,4.08,
Cc1cccc2c1N(CCCOc1ccc(C(C)(C)C)cc1)C(=O)C2=O,-3.62,
O=c1cc2oc3cc(O)c(O)cc3c(-c3ccccc3[N+](=O)[O-])c-2cc1O,,18.5 µM (active)
O=C(/C=C/c1ccc(Cl)c([N+](=O)[O-])c1)Nc1ccc(N2CCCC2)cc1,-14,
CCNC(=S)N/N=C/c1cn(Cc2ccc(F)cc2)c2ccccc12,2.36,
COC(=O)c1[nH]c2ccccc2c1NC(=O)CN1CCCc2ccccc21,-0.131,
CCCC(=O)Nc1ccc(N2CCN(C(=O)c3cc4ccccc4o3)CC2)cc1,4.98,
O=C1COc2ccc(C(=O)COC(=O)/C=C/c3ccc(Br)o3)cc2N1,,9.27 µM (active)
O=C1c2ccccc2C(=O)N1CCC1=CCCCC1,-1.52,
CCn1c(=O)c(C(=O)Nc2ccccc2S(N)(=O)=O)c(O)c2ccccc21,,13.1 µM (active)
Cc1ccc(C(=O)N(C)CC(=O)Nc2cccc(C)c2C)o1,-0.295,
COc1ccccc1NC(=O)CSc1nc(O)cc(=O)n1-c1ccccc1OC,-2.53,
Cc1ccccc1C(=O)Nc1ccc2nc3n(c(=O)c2c1)CCC3,-1.25,
CC1CCCC(N2CCN(C(=O)c3cccc(F)c3)CC2)C1 (stereo not given),-0.437,
C#CCOCCOCCOCCNc1nc(N2CCN(C(=O)CCCCCCCCCCNC(=O)[C@@H](CCC(=O)O)n3cc(CCCCCN)nn3)CC2)nc(N2CCN(C(=O)CCCCCCCCCCNC(=O)[C@H](CCCCN)n3cc(C[C@@H](C)CC)nn3)CC2)n1,,5.21 µM (active)
O=C1Nc2ccc(S(=O)(=O)N3CCCCCC3)c3cccc1c23,-0.6,

Structure (SMILES),"activity change, negative = inhibition [%]",Potency
CCOC(=O)N1CCN(C(=O)CN(c2cccc(C)c2)S(=O)(=O)c2ccccc2)CC1,-1.01,
O=C(COC(=O)c1ccc(F)c(S(=O)(=O)N2CCOCC2)c1)c1ccccc1,0.56,
O=C1CS/C(=C/C(=O)c2ccccc2)N1,3.74,
CC(C)(C)C1CCC(=NNC(=O)CN(c2ccccc2)S(C)(=O)=O)CC1 (stereo not given),-1.87,
O=C(COc1ccccc1)NCc1nnc(SCC(=O)Nc2nccs2)n1-c1ccccc1,-4.3,
Cc1noc(NS(=O)(=O)c2ccc(N3CC(O)=C(c4ccccc4)C3=N)cc2)c1C,3.36,
c1ccc(-c2ccccc2OCCCN2CCOCC2)cc1,-6.11,
COc1ccc(-n2c(=S)[nH]c3cc(C(=O)Nc4cc(OC)c(OC)c(OC)c4)ccc3c2=O)c(OC)c1,-0.814,
Cc1ccc(/C=N/NC(=O)c2cc(-c3ccc(C)o3)[nH]n2)cc1,-3.8,
O=c1oc2ccccc2n1Cn1c(=O)oc2ccccc21,2.63,
CC(C)CCn1c(CN2CCN(C(=O)c3ccco3)CC2)nc2c1c(=O)n(C)c(=O)n2C,-4.33,
O=C1NCC(CN(c2ccccc2)c2ccccc2)O1 (stereo not given),1.34,
O=C(NN=Cc1ccc(N2CCOCC2)s1)c1ccc([N+](=O)[O-])cc1,-0.992,
O=c1oc2c(CN3CCCCC3)c(O)ccc2c2c1CCCCC2,-1.38,
O=c1[nH]c(=S)[nH]c2c1C(c1ccc(Br)cc1)c1c([nH]c(=S)[nH]c1=O)O2,,9.27 µM (active)
Cc1cccc(-c2nnc3n2N=C(c2ccc(Br)cc2)CS3)c1,4.34,
O=C(Nc1ccc(S(=O)(=O)Nc2ncccn2)cc1)c1ccc(S(=O)(=O)N2CCCC2)cc1,-1.15,
O=C1NC(=Nc2ccc3ccccc3c2)S/C1=C/c1ccco1,-20.7,
CCOC(=O)N1CCC(NC(=O)c2ccc(OC)c(CN3CC(=O)N4CCCC4C3=O)c2)CC1 (stereo not given),-1.63,
O=C(Nc1cccc(-c2nn[nH]n2)c1)c1ccc(Br)s1,,5.21 µM (active)
